Shown is part of a subset that was picked to be rich in hits.
Methyltransferases = Primary Screen for Target Class Profiling of Small Molecule Inhibitors of Methyltransferases | purified enzyme, MTase-Glo SAH luminescence; hits give low values | calls only at 40 µM | 25,000 tested, 3.9% active; call rule not given here
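Each enzyme was reacted with SAM and its substrate, with compounds tested once at 40 uM; SAH formed was read by MTase-Glo luminescence.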
* hit, by the source's call; ! = not confirmed by another sample. % is set by controls: 0 for no effect and ±100 for the full control effect.

How did CCCn1c(=O)c2ccc(Cl)cc2n2c(SCC(=O)Nc3ccc(OC)cc3)nnc12 do in these assays?
Methyltransferases: inactive

How did CCCc1cc2c(-c3ccccc3)cc(=O)oc2cc1OCc1ccc(C(=O)O)o1 do in these assays?
Methyltransferases: active

What do the screens show for `Cc1ccc(N2C(=O)c3cc4ccccc4n3CC2(C)C(=O)NCCC(C)C)cc1C` (stereo unspecified)?
Methyltransferases: inactive

How did Cc1ccc(N2C(=O)c3cc4sccc4n3CC2(C)C(=O)NC2CCCC2)cc1C (stereo unspecified) do in these assays?
Methyltransferases: inactive

What do the screens show for `CC1(C(=O)NCc2ccccc2Cl)Cn2cnc(C(=O)NCCCc3ccccc3)c2C(=O)N1C1CC1` (stereo unspecified)?
Methyltransferases: inactive

How did CNC(=O)[C@H]1O[C@@H](n2cnc3c(NCc4ccc(N)cc4)ncnc32)[C@H](O)[C@@H]1O do in these assays?
Methyltransferases: inactive

How did CC1(C)CCC[C@]2(C)C1CC=C(CO)[C@H]2CC/C(=C/CO)CO (stereo partly specified) do in these assays?
Methyltransferases: inactive

Results for CCCCN1C(=O)c2c(NC(C)=O)c3cc(F)ccc3n2CC1(C)C(=O)NCCC(C)C (stereo unspecified) ?
Methyltransferases: inactive

Results for CCOc1ccc(-c2cc(NC(=O)c3c(F)cccc3F)c(C(=O)O)s2)cc1 ?
Methyltransferases: active

Results for C=C1C(=O)OC2CC(COC(=O)C(C)C)=C(C(C)CCCOC(C)=O)[C@@H](OC(C)=O)C12 (stereo partly specified) ?
Methyltransferases: inactive

What do the screens show for `CCc1ccccc1NC(=O)CSc1nnc2n(CC(C)C)c(=O)c3ccccc3n12`?
Methyltransferases: inactive

What do the screens show for `CC1(C(=O)NC2CCCC2)Cn2c(cc3sccc32)C(=O)N1Cc1cccc(F)c1` (stereo unspecified)?
Methyltransferases: inactive

How did CC(C)OCCCNC(=O)c1cc2n(n1)CC(C)(C(=O)NCc1ccccc1)N(C)C2=O (stereo unspecified) do in these assays?
Methyltransferases: inactive

Results for O=C(CCc1nnc2n(CCc3ccccc3)c(=O)c3ccccc3n12)N1CCN(c2ccccc2F)CC1 ?
Methyltransferases: inactive

What do the screens show for `C=CCn1c(=O)c2ccc(C(=O)NC(C)CC)cc2n2c(=O)n(CC(=O)Nc3cccc(C)c3)nc12` (stereo unspecified)?
Methyltransferases: inactive

What do the screens show for `c1cc(CN2CCCCC2)cc(OCCCNc2nc3ccccc3s2)c1`?
Methyltransferases: active

What do the screens show for `CC1(C(=O)NC2CCCCCCC2)Cn2c(cc3occc32)C(=O)N1c1cccc(Cl)c1` (stereo unspecified)?
Methyltransferases: inactive

How did O=C(CCc1nnc2n(CCc3ccccc3)c(=O)c3ccccc3n12)NCCN1CCOCC1 do in these assays?
Methyltransferases: inactive

What do the screens show for `COc1ccccc1OCCNCC(O)CCOc1cccc2[nH]c3ccccc3c12` (stereo unspecified)?
Methyltransferases: active

Results for CCOC(=O)c1cc2n(n1)CC(C)(C(=O)NCc1ccccc1)N(CCc1ccc(OCC)cc1)C2=O (stereo unspecified) ?
Methyltransferases: inactive

Results for CC(C)CCNC(=O)C1(C)Cn2nc(C(=O)NCCC3=CCCCC3)cc2C(=O)N1C (stereo unspecified) ?
Methyltransferases: inactive

Results for COC(=O)c1ccc([C@@H]2Nc3c(Cl)cccc3[C@@H]3C=CC[C@@H]32)cc1 ?
Methyltransferases: inactive

How did O=C1c2ccccc2C(=O)c2c1cccc2S(=O)(=O)Nc1ccc(Cl)cc1 do in these assays?
Methyltransferases: active

Results for CCCN1C(=O)c2c(C(=O)NCc3ccc(OC(C)C)cc3)ncn2CC1(C)C(=O)NCc1ccc(F)cc1 (stereo unspecified) ?
Methyltransferases: inactive

What do the screens show for `Cc1c(-c2ccc3c(c2)OCO3)oc2ccc(C(O)C(C)O)cc12` (stereo unspecified)?
Methyltransferases: inactive

How did CC1(C(=O)NC2CCCCC2)Cn2c(ccc2-c2ccco2)C(=O)N1CCN1CCOCC1 (stereo unspecified) do in these assays?
Methyltransferases: inactive

Results for COc1ccc(C(C)NC(=O)c2c(C)sc3ccn(C)c(=O)c23)cc1 (stereo unspecified) ?
Methyltransferases: inactive

Results for CCOC(=O)c1ccc(NS(=O)(=O)c2ccc3c(c2)n(C)c(=O)n3C)cc1 ?
Methyltransferases: inactive

Results for O=C(NCc1nn(Cc2ccccc2)c2ccccc12)c1ccccc1C(F)(F)F ?
Methyltransferases: inactive

How did N[C@@H](Cc1ccc(O)c(I)c1)C(=O)O do in these assays?
Methyltransferases: inactive

Results for O=C1CN(Cc2cccc(Cl)c2)S(=O)(=O)c2ccccc2N1Cc1ccc(Cl)cc1 ?
Methyltransferases: inactive

What do the screens show for `O=C(Nc1ccc(C(F)(F)F)cn1)N1CCN(c2ncccc2C(F)(F)F)CC1`?
Methyltransferases: active

What do the screens show for `O=C(NCC1CCCO1)c1cc(-c2ccccc2F)cc2c1OCCN2Cc1cccnc1` (stereo unspecified)?
Methyltransferases: inactive

Screens deposited in PubChem by National Center for Advancing Translational Sciences (NCATS).
